Assay outcomes as filed in PubChem BioAssay.
Mito fusion yeast = blocks mitochondrial division or promotes mitochondrial fusion; 320,000 tested, 0.23% active; AID 485298; Potency, µM (top dose mostly 46.1 µM), hits mostly activators; S. cerevisiae fusion-defective mutant growth rescue, CellTiterGlo 48 h; also: nearly all actives have a fitted effect of over 45% in size
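S. cerevisiae fusion-defective temperature-sensitive mutants (e.g. fzo1-1, mgm1-5) grown 48 h at 37C in YPEG (ethanol/glycerol non-fermentable) medium with 23 nl compound per well; growth rescue read as CellTiterGlo luminescence.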
aSyn yeast inh = rescues yeast growth from alpha-synuclein toxicity | AID 652106 | 370,000 tested, 0.14% active | Potency, µM (top dose mostly 46.1 µM), most hits filed as activators | Yeast expressing alpha-synuclein, growth rescue, BacTiter-Glo, 24 h; also: nearly all actives have a fitted effect of over 65% in size
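Screening used galactose-induced yeast with toxic alpha-synuclein levels, exposed to compound for 24 hr at 30 deg C. Cell growth, read with BacTiter-Glo luminescence, gave the measured signal.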
TDP43 rescue = rescues yeast growth from TDP-43 toxicity; TDP-43 expressing yeast growth rescue, BacTiter-Glo, 24 h; Potency, µM (series often up to 46.1 µM), hits mostly activators; 410,000 tested, 1.8% active; also: nearly all actives have a fitted effect of over 50% in size
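Yeast expressing TDP-43 (pregrown in raffinose, seeded at OD600=0.02 in galactose medium) exposed to compounds 24 hr at 30 deg C. Growth read by BacTiter-Glo luminescence; rescue of toxicity appears as increased signal.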
Abeta yeast res = A-beta toxicity reversal in yeast; 410,000 tested, 0.063% active; Potency, µM (series often up to 46.1 µM), usual class: activators; AID 1347071; yeast expressing A-beta42, growth rescue, OD600, 48 h; response scale: 0% DMSO, 100% iron-clioquinol control; also: nearly all actives have a fitted effect of over 55% in size
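Yeast A-beta toxicity model in growth medium with pinned compounds, 48 h at 30 C; growth read as absorbance at 600 nm. Normalized to FeCl3/clioquinol equimolar mix (positive) and DMSO (negative).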
FUS yeast rescue = rescues growth of FUS-expressing yeast; S. cerevisiae FUS-expressing, growth rescue, OD600, 24 h; Potency, µM (series often up to 76.6 µM), usual class: activators; 390,000 tested, 0.24% active; also: nearly all actives have a fitted effect of over 55% in size
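Galactose (2%) drives FUS expression in yeast precultured in raffinose; seeding density OD 0.005. Test compounds incubated 24hr at 30C and 99% humidity before absorbance at 600 nm was measured.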
Large screens that a line does not name were inactive. The list is not random: actives were taken first. Their share in the collection is about 2.2%. Calls follow the shape of the dose curve; as a rule, active = well fitted curve in the direction sought with a large enough effect; inconclusive = small, poorly fitted or top-dose-only effect, or another doubt; inactive = no such curve, though single readings can be large; an effect the other way counts as inactive or inconclusive.

Cc1ccc(N2C(=O)c3ccccc3C2Nc2ccc(S(=O)(=O)N3CCCCC3)cc2)nc1 (configuration not stated)	TDP43 rescue inconclusive, FUS yeast rescue 35µM
O=C(COc1ccccc1Cl)Nc1nc2c(s1)CCCC2	TDP43 rescue 11µM (no result: Mito fusion yeast, aSyn yeast inh)
C=CCN1C(=O)/C(=C/c2ccc(O)c(OC)c2)S/C1=N/c1nccs1	Mito fusion yeast inconclusive, TDP43 rescue 22µM (no result: FUS yeast rescue)
O=C(c1ccco1)N1N=C(c2cccs2)CC1c1ccccc1O (configuration not stated)	none (no result: FUS yeast rescue)
CC(C)c1ccc(NC(=O)C2C3C=CC(CC3)C2C(=O)O)cc1 (configuration not stated)	TDP43 rescue 13µM (no result: Mito fusion yeast)
O=C(CSCc1cnn(-c2ccccc2)c1-n1cccc1)NCc1ccc2c(c1)OCO2	Mito fusion yeast 22µM
O=c1ccc(-c2ccccc2)nn1Cc1ccc(Cl)cc1	aSyn yeast inh inconclusive, TDP43 rescue 20µM (no result: Mito fusion yeast)
CCc1noc(-c2ccc(N3CCC(C)CC3)c([N+](=O)[O-])c2)n1	none (no result: Mito fusion yeast, aSyn yeast inh)
O=C(COC(=O)c1ccc(-c2ccc([N+](=O)[O-])cc2)o1)NC(=O)NC12CC3CC(CC(C3)C1)C2	Mito fusion yeast 10µM, TDP43 rescue inconclusive, Abeta yeast res inconclusive (no result: FUS yeast rescue)
C=CCNc1nc(-c2ccc(Cl)cc2)cs1	TDP43 rescue 11µM
O=C1CC(c2ccc(F)cc2)CC2=C1C=Nc1ccccc1N2 (configuration not stated)	TDP43 rescue 22µM
Cc1sc2nc(CSc3ccccc3)nc(N3CCC(C(N)=O)CC3)c2c1C	FUS yeast rescue inconclusive
O=C(Cc1ccc([N+](=O)[O-])cc1)c1ccc(O)cc1O	TDP43 rescue 15.8µM
N#C/C(=C\c1ccccn1)c1nc2ccccc2s1	TDP43 rescue 18µM, Abeta yeast res inconclusive
Cc1ccc(C(=O)N[C@H](C(=O)NC2CCCCCCC2)C(C)C)cc1	none
COc1cc2c(cc1OC)/C(=C/c1ccc(Cl)cc1)C(=O)OC2	Mito fusion yeast inconclusive, TDP43 rescue 22µM
COc1ccc(CC(=O)OCC(=O)NC(=O)NC23CC4CC(CC(C4)C2)C3)cc1	Abeta yeast res inconclusive
CCOc1ccc(CN(C(=O)c2cc(=O)c3cc(Cl)ccc3o2)C2CCS(=O)(=O)C2)cc1 (configuration not stated)	FUS yeast rescue 32µM (no result: Mito fusion yeast, aSyn yeast inh)
Cc1cc2n(n1)C(c1sccc1C)Nc1ccccc1-2 (configuration not stated)	TDP43 rescue 18µM
COCOc1ccc(-c2oc3c(C/C=C(\C)CCC=C(C)C)ccc(O)c3c(=O)c2OCOC)c(OCOC)c1	none (no result: Mito fusion yeast)
COc1ccc(-c2cc3ccc(O)cc3oc2=O)cc1	Mito fusion yeast inconclusive (no result: Abeta yeast res)
COC(=O)[C@H](Cc1c[nH]c2ccccc12)NC(=O)NCc1ccccc1	none
Cc1nc(NC(=O)c2c(-c3ccccc3)c(-c3ccccc3)nn(C)c2=O)sc1C	none (no result: Mito fusion yeast, aSyn yeast inh)
Cc1ccc2onc(CC(=O)Nc3cc(F)ccc3F)c2c1	TDP43 rescue 10µM (no result: Mito fusion yeast, aSyn yeast inh)
COC(=O)c1scc(-c2ccc(C)cc2)c1S(=O)(=O)N1CCN(c2ccc(OC)cc2)CC1	FUS yeast rescue 22µM (no result: Mito fusion yeast, aSyn yeast inh)
COc1cccc(C(=O)Nc2cccc(NC(=O)c3ccccc3Cl)c2)c1	TDP43 rescue inconclusive, FUS yeast rescue inconclusive
COc1cccc(CNC(=O)c2cc(C3CC3)nc3c2cnn3C(C)C)c1	TDP43 rescue 18µM, FUS yeast rescue inconclusive
O=C(OCc1nc2scc(-c3ccccc3)c2c(=O)[nH]1)c1ccco1	TDP43 rescue 35µM, Abeta yeast res inconclusive
COc1cccc(NC(=O)c2cnsn2)c1	TDP43 rescue 13µM (no result: aSyn yeast inh)
COc1ccc(CN2C/C(=C/C3=CCCCC3)N(C(=O)OCc3ccccc3)C2=N)c(OC)c1	none (no result: Mito fusion yeast, aSyn yeast inh, TDP43 rescue, Abeta yeast res)
Cc1ccc(-n2ncc(C(=O)NCc3ccc4c(c3)OCO4)c2C2CCN(C(=O)OC(C)(C)C)CC2)cc1C	FUS yeast rescue 25µM (no result: Mito fusion yeast, aSyn yeast inh)
O=C1c2ccccc2C(=O)c2c1cccc2N1CCCC1	TDP43 rescue 14µM (no result: FUS yeast rescue)
COc1cccc(CNC(=O)c2ccc(F)c(S(=O)(=O)N3CCCCC3)c2)c1	TDP43 rescue inconclusive, FUS yeast rescue 35µM (no result: Mito fusion yeast)
COC(=O)c1sccc1S(=O)(=O)N1CCN(c2ccccc2)CC1	TDP43 rescue inconclusive (no result: Mito fusion yeast, aSyn yeast inh)
CCOC(=O)c1c(S(=O)(=O)N2CCC(C(=O)N3CCN(c4cc(C)ccc4C)CC3)CC2)c(C)n(C)c1C	FUS yeast rescue inconclusive (no result: Mito fusion yeast, aSyn yeast inh)
CCOC(=O)C1CCN(S(=O)(=O)c2ccc3c4c2CC(=O)N4CC(C)S3)CC1 (configuration not stated)	none
CCC(C(=O)Nc1ccc2c(c1)OCCO2)n1nnc2ccccc2c1=O (configuration not stated)	TDP43 rescue inconclusive
CCn1c2ccccc2c2cc(/C=N/n3cn[nH]c3=S)ccc21	TDP43 rescue 16µM
Nc1c(C(=O)N/N=C/c2ccc([N+](=O)[O-])cc2)cnn1-c1ccccc1	none
Cc1ccc(C)c(N2CCN(C(=O)c3cc4ccc5cccnc5c4[nH]3)CC2)c1	TDP43 rescue 13µM, FUS yeast rescue inconclusive (no result: Mito fusion yeast, aSyn yeast inh)
O=C(CC1SC(=Nc2cccc3ccccc23)N(Cc2ccccn2)C1=O)Nc1ccccc1Br (configuration not stated)	TDP43 rescue inconclusive, Abeta yeast res inconclusive
COC(=O)[C@]12C[C@H](CC(=O)N3CCN(C(=O)C4CC4)CC3)C(=O)N(Cc3ccco3)C1=C[C@H](C(C)(C)C)O[C@@H]2C	none (no result: Mito fusion yeast, aSyn yeast inh, TDP43 rescue, Abeta yeast res)
CCCCNC(=O)C(NC(=O)c1cccs1)C(=O)c1ccccc1 (configuration not stated)	none (no result: Mito fusion yeast)
COc1ccc2nc(N3CCN(C(=O)c4ccco4)CC3)sc2c1	TDP43 rescue 20µM (no result: Mito fusion yeast, aSyn yeast inh)
CCSc1nnc(NC(=O)CCn2c(=O)oc3ccccc32)s1	none
O=C1CC(c2ccc(O)c(O)c2)Oc2cc(O)cc(O)c21 (configuration not stated)	none
CCCCN(CCCC)C1=C(C(=O)c2ccccc2)N(C)S(=O)(=O)c2ccccc21	aSyn yeast inh 16µM (no result: Mito fusion yeast)
S=C1NC2(CCCC2)N=C1c1ccccc1	none (no result: Abeta yeast res)
O=C(COC(=O)c1ccccc1Oc1ccccc1)Nc1ccc(Br)cc1	none (no result: Mito fusion yeast, TDP43 rescue, Abeta yeast res, FUS yeast rescue)
CCc1ccccc1-n1c(C)nc2cc(C(=O)NCCc3ccc(Cl)cc3)ccc21	TDP43 rescue 32µM, FUS yeast rescue inconclusive (no result: Mito fusion yeast, aSyn yeast inh)
Cc1cc(C(F)(F)F)n2nc(-c3cnn(C)c3C(F)(F)F)c(Br)c2n1	TDP43 rescue 13µM
CCOC(=O)Cc1ccc(Nc2nc(NCc3ccccc3)nc3ccsc23)cc1	none (no result: Mito fusion yeast)
COc1cccc(NC(=O)CSC2=Nc3ccccc3C3=NC(CC(=O)NCc4ccc5c(c4)OCO5)C(=O)N23)c1 (configuration not stated)	FUS yeast rescue 25µM (no result: Mito fusion yeast, aSyn yeast inh)
O=C(NC(=S)NNC(=O)[C@H]1C[C@@H]1c1ccccc1)c1ccc(F)cc1	Mito fusion yeast inconclusive, aSyn yeast inh 3.5µM, TDP43 rescue 10µM, Abeta yeast res inconclusive
CCc1ccc(-n2c(=O)c3c4c(sc3n(CC(=O)c3ccc(F)cc3)c2=O)CCC4)cc1	none (no result: Mito fusion yeast, aSyn yeast inh)
CCCN(CC(=O)Nc1ccccc1C)C(=O)Cc1c(C)nc2ccccc2c1C	none
COc1ccc(NC(=O)C2(C)Cc3c(-c4cccc(C(F)(F)F)c4)ccnc3O2)cc1OC (configuration not stated)	TDP43 rescue inconclusive, FUS yeast rescue inconclusive (no result: Mito fusion yeast)
Cn1c(SCC2CCC2)nnc1-c1ccco1	none (no result: Mito fusion yeast, aSyn yeast inh, TDP43 rescue, Abeta yeast res)
Cc1ccc(CCNC(=O)c2oc(=O)c3ccccc3c2-c2ccc(C)cc2)cc1	TDP43 rescue inconclusive, FUS yeast rescue inconclusive (no result: Mito fusion yeast, aSyn yeast inh)
